Experimental data from PubChem BioAssay (NCI).
About 79,000 compounds went through this panel and 15% of them were active in at least one assay; those are over-represented in the sample as a whole. Calls of active or inactive are those of the source. No stated cut-off is given here; in the data, active means growth inhibition above about 70%; inactive means the rest.

Tests used:
[1] = NCI Yeast Anticancer Drug Screen. Data for the rad52 strain (AID 147);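 further: 0% = growth of vehicle-treated control cultures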; conditions: S. cerevisiae rad52 mutant growth inhibition, stronger effect = higher value
In short: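 DNA repair-defective yeast; compound exposure; growth scored against vehicle controls.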

[2] = NCI Yeast Anticancer Drug Screen. Data for the wt1 strain (AID 149);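 further: 0% = growth of vehicle-treated wt1 cultures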; conditions: S. cerevisiae wt1 strain (SPY 50644) growth inhibition, stronger effect = higher value
In short: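 Compounds are added to wt1 yeast cultures. Growth is then measured. Inhibition is expressed relative to vehicle-treated controls.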

[3] = NCI Yeast Anticancer Drug Screen. Data for the rad50EPP+ strain (AID 151);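 further: 0% = growth of vehicle-treated control cultures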; conditions: S. cerevisiae rad50 mutant strain, stronger effect = higher value
In short: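 rad50EPP+ yeast treated with test compounds. Readout: growth vs vehicle control.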

[4] = NCI Yeast Anticancer Drug Screen. Data for the mgt1 strain (AID 153); conditions: S. cerevisiae mgt1 mutant growth inhibition, stronger effect = higher value
In short: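 Growth inhibition relative to vehicle controls was scored for the mgt1 yeast strain after compound exposure.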

[5] = NCI Yeast Anticancer Drug Screen. Data for the rad50 strain (AID 155);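 further: 0% = growth of vehicle-only cultures of the same strain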; conditions: S. cerevisiae rad50 strain growth inhibition, stronger effect = higher value
In short: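 Inhibition values express reduced yeast growth in compound-treated cultures relative to vehicle-treated controls.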

[6] = NCI Yeast Anticancer Drug Screen. Data for the mec2-1 strain (AID 157); conditions: S. cerevisiae mec2-1 strain, stronger effect = higher value
In short: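 Growth inhibition is read against vehicle-treated controls after compound exposure of the mec2-1 yeast strain, which is defective in DNA damage repair or cell cycle control.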

[7] = NCI Yeast Anticancer Drug Screen. Data for the sgs1 mgt1 strain (AID 161);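 further: 0% = growth of cultures given vehicle only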; conditions: S. cerevisiae sgs1 mgt1 strain, stronger effect = higher value
In short: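 Growth of a repair-deficient yeast mutant was monitored after compound treatment and expressed as inhibition relative to vehicle-treated cultures.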

[8] = NCI Yeast Anticancer Drug Screen. Data for the CLN2oe strain (AID 163);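 further: 0% = growth of vehicle-only control cultures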; conditions: S. cerevisiae CLN2oe strain, stronger effect = higher value
In short: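 Compound-treated yeast; growth vs vehicle ctrl = % inhibition. Genetically altered strain (cell-cycle control).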

[9] = NCI Yeast Anticancer Drug Screen. Data for the cln2 rad14 strain (AID 165);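 further: 0% = growth equal to vehicle treated cultures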; conditions: S. cerevisiae cln2 rad14 strain, stronger effect = higher value
In short: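 Growth inhibition, relative to vehicle-treated controls, is the read-out. The test organism is a yeast strain with defined genetic alterations, cln2 rad14.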

[10] = NCI Yeast Anticancer Drug Screen. Data for the bub3 strain (AID 167); conditions: S. cerevisiae bub3 mutant strain, stronger effect = higher value
In short: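 Steps: expose the mutant yeast strain to compound; grow alongside vehicle-treated cultures; measure growth; express inhibition against the vehicle cultures.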

[11] = NCI Yeast Anticancer Drug Screen. Data for the wt2 strain (AID 169);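 further: 0% = growth of vehicle-treated yeast cultures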; conditions: S. cerevisiae wt2 strain growth inhibition, stronger effect = higher value
In short: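 Compound exposure of yeast; growth compared with vehicle controls; inhibition reported.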

[12] = NCI Yeast Anticancer Drug Screen. Data for the mlh1 strain (AID 171);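 further: 0% = growth of vehicle-treated control cultures of the same strain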; conditions: S. cerevisiae mlh1 strain growth inhibition, stronger effect = higher value
In short: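 Compounds are applied to a genetically altered yeast strain, and its growth is compared with that of vehicle-treated cultures to give percent inhibition.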

[13] = NCI Yeast Anticancer Drug Screen. Data for the sgs1 strain (AID 173);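 further: 0% = growth of vehicle-only control cultures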; conditions: S. cerevisiae sgs1 mutant, stronger effect = higher value
In short: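 Compounds applied to genetically altered yeast; growth compared with vehicle-treated cultures to give % inhibition.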

[14] = NCI Yeast Anticancer Drug Screen. Data for the mlh1 rad18 strain (AID 175); conditions: S. cerevisiae mlh1 rad18 strain growth inhibition, stronger effect = higher value
In short: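 Cells of a genetically altered yeast strain, deficient in DNA damage repair, were treated with compound. Their growth was then compared with that of vehicle-treated cultures to give inhibition.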

[15] = NCI Yeast Anticancer Drug Screen. Data for the rad18 strain (AID 177); conditions: S. cerevisiae rad18 mutant growth inhibition, stronger effect = higher value
In short: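 Compounds are applied to a repair-deficient yeast strain, and growth is compared with that of vehicle-treated cultures to give percent inhibition.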

[16] = at 5.0 µM (retest, dose inferred, filed as 0.5)
[17] = at 50.0 µM (retest, dose inferred, filed as 5.0)

Measured: growth inhibition

O=S(=O)(NC1CCCC(c2ccccc2)C1)c1ccccc1 (stereo not drawn)
inactive: [1]; at 1.2 µM 1% | [1]; at 3.7 µM 3% | [1]; at 11.0 µM 3% | [1]; at 33.0 µM 10% | [2]; at 1.2 µM -1% | [2]; at 3.7 µM -4% | [2]; at 11.0 µM 2% | [2]; at 33.0 µM -3% | [2]; at 100.0 µM 50% | [3]; at 1.2 µM -1% | [3]; at 3.7 µM 1% | [3]; at 11.0 µM -1% | [3]; at 33.0 µM 3% | [3]; at 100.0 µM 20% | [4]; at 1.2 µM -3% | [4]; at 3.7 µM -2% | [4]; at 11.0 µM -1% | [4]; at 33.0 µM -2% | [5]; at 1.2 µM 3% | [5]; at 3.7 µM 3% | [5]; [16] -9% | [5]; at 11.0 µM 2% | [5]; at 33.0 µM 11% | [5]; at 50.0 µM 18.2% | [6]; at 1.2 µM -8% | [6]; at 3.7 µM -2% | [6]; [16] -12% | [6]; at 11.0 µM -3% | [6]; at 33.0 µM 0% | [6]; [17] -7% | [6]; at 50.0 µM 24.6% | [7]; [16] -24% | [7]; [17] 23% | [7]; at 50.0 µM 19.4% | [8]; at 1.2 µM -4% | [8]; at 3.7 µM -4% | [8]; at 11.0 µM 2% | [8]; at 33.0 µM 9% | [9]; [16] -13% | [9]; [17] 16% | [9]; at 50.0 µM 50.8% | [10]; at 1.2 µM 1% | [10]; at 3.7 µM -1% | [10]; [16] -8% | [10]; at 11.0 µM 0% | [10]; at 33.0 µM 15% | [10]; at 50.0 µM 60.8% | [11]; at 1.2 µM -4% | [11]; at 3.7 µM -7% | [11]; at 11.0 µM -3% | [11]; at 33.0 µM -6% | [12]; at 1.2 µM -2% | [12]; at 3.7 µM 0% | [12]; at 11.0 µM -1% | [12]; at 33.0 µM 3% | [13]; at 1.2 µM -4% | [13]; at 3.7 µM 4% | [13]; at 11.0 µM -2% | [13]; at 33.0 µM 1% | [14]; [16] -26% | [14]; at 50.0 µM 57.8% | [15]; at 1.2 µM 0% | [15]; at 3.7 µM -2% | [15]; at 11.0 µM 1% | [15]; at 33.0 µM 3%
active: [1]; at 100.0 µM 90% | [4]; at 100.0 µM 95% | [5]; [17] 71% | [5]; at 100.0 µM 93% | [6]; at 100.0 µM 82% | [8]; at 100.0 µM 95% | [10]; [17] 76% | [10]; at 100.0 µM 87% | [11]; at 100.0 µM 90% | [12]; at 100.0 µM 82% | [13]; at 100.0 µM 97% | [14]; [17] 76% | [15]; at 100.0 µM 93%
